In the library only some 5.4% were active in any assay of this set; here they are far more common.
PP5 primary = PP5 (human) phosphatase inhibition | P53041 | purified PP5c, OMFP substrate fluorescence | inhibition, % at 6.7 µM | 320,000 tested, 0.18% active | AID 1987;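 active = inhibition above the campaign's mean inhibition across all tested compounds plus 3 SD, cut at about 9.5% in these data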;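 note: 0% = DMSO only and 100% = 100 µM cantharidin control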
CSC inhib = blocks cancer stem cells; cancer stem cell-like cells viability, luminescence; inhibition, % at 7.5 µM; 300,000 tested, 1.1% active; in the data active = inhibition above about 75%; inconclusive = no clear call, values can overlap the other calls; tested in HMLE shEcad cells
PP1 counter = PP1-alpha (human) inhibition in PP5 counter-screen; P62136; purified PP1alpha, OMFP fluorescence; inhibition, % at 6.7 µM; 320,000 tested, 0.9% active; AID 2235;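 active = inhibition above the mean inhibition of all tested compounds plus 3 SD, computed separately for each screening campaign, cut at about 15% in these data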
Target sequence (P62136 whole entry, looked up): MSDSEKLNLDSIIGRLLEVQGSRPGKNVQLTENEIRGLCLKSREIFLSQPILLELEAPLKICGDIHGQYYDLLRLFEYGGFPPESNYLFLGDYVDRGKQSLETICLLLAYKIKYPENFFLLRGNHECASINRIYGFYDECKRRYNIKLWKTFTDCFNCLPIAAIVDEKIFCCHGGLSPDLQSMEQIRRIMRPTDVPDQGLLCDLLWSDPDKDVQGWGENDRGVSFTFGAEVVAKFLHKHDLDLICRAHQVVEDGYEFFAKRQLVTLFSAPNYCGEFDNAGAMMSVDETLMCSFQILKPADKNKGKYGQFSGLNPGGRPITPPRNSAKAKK
ALR inh = inhibitors of human sulfhydryl oxidase ALR; P55789; AID 485317; purified ALR, DTT oxidation, H2O2 HRP-luminol luminescence; inhibition, % (test concentration not listed); 290,000 tested, 3.8% active;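 active = mean replicate inhibition above about 79%, with every replicate also reaching it, limit read from the data; inconclusive = only one of the two criteria met; inactive = mean below limit and not every replicate reaching it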
Target sequence (P55789 whole entry, looked up): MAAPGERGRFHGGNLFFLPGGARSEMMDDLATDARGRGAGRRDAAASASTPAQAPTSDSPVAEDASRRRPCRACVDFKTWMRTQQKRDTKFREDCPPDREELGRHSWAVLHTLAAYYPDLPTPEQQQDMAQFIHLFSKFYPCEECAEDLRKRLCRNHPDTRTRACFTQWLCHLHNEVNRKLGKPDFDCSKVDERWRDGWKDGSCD
Calb FLC = affects C. albicans growth with fluconazole. C. albicans CaCi-2 (fluconazole-resistant clinical isolate) + fluconazole, Alamar Blue growth, 48 h. growth inhibition, % (test concentration not listed). 300,000 tested, 0.57% active. AID 1979;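 active = growth inhibition above about 58% in most replicates, limit read from the data, passing the limit was not always enough; inconclusive = exactly half the replicates above a set limit; inactive = most replicates below a set limit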;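 note: all wells also contain fluconazole at 8 µg/ml as a sub-toxic cotreatment; 0% = median of DMSO wells and 100% = median of geldanamycin control wells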
An asterisk follows results filed as active; u = inconclusive; x = no result given.

SMILES	PP5 primary	CSC inhib	PP1 counter	ALR inh	Calb FLC
CCCc1[nH][nH]c(=O)c1C(c1ccc(Br)cc1)C(C#N)C#N (stereo not given)	4	0	1	95*	17
COc1ccc2[nH]cc(C(=O)CN3CCCCC3C)c2c1 (stereo not given)	x	x	x	x	-13
Oc1ccc(N=Nc2ccc3c(c2)OCCO3)c(O)c1	5	84*	1	x	3
Cc1ccc(NC(=O)CC2S/C(=N/N=C/c3ccco3)NC2=O)cc1Cl (stereo not given)	3	0	4	9	2
CC1C(C#N)=C(SCC(N)=O)NC2=C1C(=O)CC(C)(C)C2 (stereo not given)	-3	3	0	46	-16
Cc1ccc(S(=O)(=O)N(C)c2ccc(OCc3cccc(C)c3)cc2)cc1	-1	77*	-2	-18	-15
CC1CCc2c(sc(NC(=O)c3nc4ncccn4n3)c2C#N)C1 (stereo not given)	-1	-4	-2	-5	-2
CCN1CCCC1CNC(=O)CSCc1nc(-c2ccccc2C)oc1C (stereo not given)	1	26	-3	100*	-6
ClCc1csc(-c2ccc(Cl)cc2)n1	2	-5	-1	98*	-26
O=S(=O)(c1cccc(-c2nc3ccccc3s2)c1)N1CCOCC1	1	11	1	-20	5
Cc1ccc2c(c1)Oc1ccc(NC(=O)CCCl)cc1C(=O)N2	1	92*	-2	12	15
C#CCOCCOCCOCCNc1nc(N2CCN(C(=O)[C@H](CCCCN)n3cc(C(N)CO)nn3)CC2)nc(N2CCN(C(=O)[C@H](CCC(=O)O)n3cc(C(N)CC(C)C)nn3)CC2)n1 (stereo not given in full)	x	x	x	x	5
O=C(NC(=S)Nc1ccc(N2CCN(C(=O)c3ccccc3)CC2)cc1)c1cccs1	3	x	4	3	-8
COc1ccc(N2CCN(CC(=O)c3c[nH]c4ccccc34)CC2)cc1	2	2	2	-2	-7
CCn1c(SCC(=O)N/N=C/c2ccc(O)c(OC)c2)nc2ccccc21	3	-2	-2	99*	-5
NC(=O)c1oc2ccccc2c1NC(=O)c1ccc(F)cc1	2	-8	-1	-5	13
O=C(CSCc1cccc(F)c1)N1CCN(c2ccccc2)CC1	3	-7	0	98*	-3
Oc1c(Br)cc(Br)c(/C=N/n2c(-c3ccccc3)n[nH]c2=S)c1Br	4	11	10	85*	79*
CN(CCc1ccccn1)C(=O)Nc1ccc(C(C)(C)C)cc1	2	-11	-3	4	-2
CCn1c(SCC(=O)Nc2nc(C)cs2)nnc1C(NC(=O)c1ccccc1Cl)C(C)C (stereo not given)	-2	-11	0	0	3
O=C(NNc1ccccc1)C(CCO)C(=O)NNc1ccccc1	-1	-2	-2	98*	100*
Cc1ccc(NC(=O)CSCCc2ccccn2)nc1	1	x	-4	97*	-1
Oc1c(Br)cc(Br)cc1CNc1cnc2ccccc2c1	1	58	-1	-29	10
CCOC(=O)c1ccc(CSC(=N)N)o1	2	0	-2	99*	3
CC1CCN(S(=O)(=O)N2CCCC(C(=O)NCc3ccccc3Cl)C2)CC1 (stereo not given)	-1	-4	0	1	-15
SMILES	PP5 primary	CSC inhib	PP1 counter	ALR inh	Calb FLC
O=c1c(O[C@H]2O[C@@H](CO)[C@H](O)[C@@H](O)[C@@H]2O)c(-c2ccc(O)cc2)oc2cc(O)cc(O)c12	3	-13	2	87*	x
CC(/C=C/c1ccco1)=N/NC(=O)CNc1ccccc1C	1	6	2	6	-27
CCOC(=O)CSc1ccc(C(=O)N2CCN(C)CC2)cc1[N+](=O)[O-]	1	-16	-2	-2	102*
CCOc1ccccc1NC(=O)c1nc(S(=O)(=O)Cc2ccccc2)ncc1Cl	2	x	-2	96*	-4
CC1CCCCC1NC(=O)c1ccc(S(=O)(=O)NNC(=O)c2ccncc2)cc1 (stereo not given)	-1	-23	-5	99*	1
COc1cccc(NC(=O)CSc2nc3c(sc4ccccc43)c(=O)n2CCCN2CCCC2)c1	3	7	5	97*	0
CC1NC(=O)NC1CCCCCC(=O)NCCc1ccccc1 (stereo not given)	2	-8	-3	-11	u
COc1ccc(NC(C)=O)cc1NC(=O)c1cccc(S(=O)(=O)N2CCc3ccccc32)c1	4	0	2	4	x
COc1ccc(NC2CCCN(C(=O)c3cn(C)c4ccccc34)C2)cc1 (stereo not given)	4	-16	-1	99*	-13
CCc1ccc2[nH]c3nc(N/N=C/c4cccc(O)c4)nnc3c2c1	1	98*	15	x	11
NC1=NC[C@H](Cc2ccc(O)cc2)N1CCC12CC3CC(CC(C3)C1)C2	-1	-7	8	93*	106*
COc1cccc(/C=N/NC(=O)CNC(=O)c2ccncc2)c1O	-1	46	-7	91*	-10
O=C1SC(c2ccccc2)=C/C1=C\N1CCCCC1	1	-5	0	95*	-8
O=C(NNC(=S)NC(=O)c1cccc([N+](=O)[O-])c1)c1ccc(Br)cc1	1	20	1	96*	x
O=C(c1ccco1)N1CCN(c2ncnc3c(-c4ccccc4)nsc23)CC1	2	4	7	5	89*
Cc1ccc(C)c(-n2c(C)cc(/C=N/NC(=O)c3c(C)nc4cc(C)ccn34)c2C)c1	3	9	6	10	4
CCN(c1ccccc1)S(=O)(=O)c1nnc(NC(=O)C(C)(C)C)s1	2	4	-1	x	-7
Cc1ccc(SCC(=O)Nc2ccc(S(=O)(=O)Nc3ncccn3)cc2)cc1	2	-16	3	90*	1
O=C(CSc1nnc(-c2cccnc2)n1Cc1ccco1)c1ccc(Br)cc1	4	-22	0	96*	u
CCN1C(=O)/C(=C2\C=Cc3ccccc3N2CC)SC1=S	0	41	0	x	1
CCC(=O)Nc1ccc(Cl)c(NC(=O)c2ccc(Br)o2)c1	1	-19	-5	-6	-27
COc1ccc(N(CC(=O)N2CCCCCC2)S(=O)(=O)c2ccc(OC)c(OC)c2)cc1	2	-11	0	-15	7
Cc1ccc(S(=O)(=O)CCC(=O)OCc2cc(C)ccc2C)cc1	2	-4	4	1	11
CN(C)CCNc1nc2sc3c(c2c(=O)n1CCc1ccccc1)CCCCC3	-1	106*	2	60	14
CC(=O)N1CCC(=NNC(=O)c2cccs2)CC1	3	-7	1	77*	-5
SMILES	PP5 primary	CSC inhib	PP1 counter	ALR inh	Calb FLC
O=C(CSc1ncnc2ccccc12)NCc1ccc2c(c1)OCO2	-3	-10	-8	25	-7
COc1cc(NS(=O)(=O)c2cn(C)cn2)cc(OC)c1	0	-7	-3	-4	-1
CCCc1nc(SCC(=O)Nc2ccc(N3CCOCC3)cc2)c2ccccc2n1	1	x	-3	99*	1
Nc1cccc(-c2cc3ccccc3oc2=O)c1	1	-10	3	99*	19
CCCCOC(=O)c1ccc(N)cc1	-1	31	-7	-9	-5
COc1cc2c(c(OC)c1OC)-c1ccc(N(C)CC(OC)OC)c(=O)cc1[C@@H](NC(C)=O)CC2	3	75*	-1	-19	-5
CCc1ccccc1N1CC23C=CC(O2)C(C(=O)OCC(C)C)C3C1=O (stereo not given)	0	8	-8	-9	-7
Cc1ccc(-n2c3c(cc(C(=O)N4CCN(C)CC4)c2=O)C(=O)CC(C)(C)C3)cc1	1	-13	-1	-3	-9
